Data reported in PubChem BioAssay (NCATS).
Inconclusive results are not listed. Activity calls are given as the source filed them. Calls come from the whole dose curve; as a rule, active = well fitted inhibition curve with a large enough effect; inconclusive = small, poorly fitted or top-dose-only effect; inactive = flat fitted curve, though single readings scatter.

Experiments:
Assay in all cases: qHTS profiling for inhibitors of Plasmodium falciparum proliferation (AID 504749);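 note: 0% = DMSO vehicle and full inhibition = artemisinin control; nearly all actives have a fitted effect of over 60% in size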
Conditions in all cases: P. falciparum in erythrocytes, SYBR Green DNA, 72 h; series mostly up to 28.7 µM
AA1029 = test system: AA1029
Outline: (§1)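 In a 72 h erythrocytic culture (37 C, humidified, 5% CO2) at 2.5% hematocrit and 0.3% starting parasitemia, compounds were tested; SYBR Green I in detergent lysis buffer stained parasite DNA overnight.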

AS120 = test system: AS120
Outline: as §1

ATS189 = test system: ATS189
Outline: as §1

ATS95 = test system: ATS95
Outline: as §1

C2A = test system: C2A
Outline: as §1

CP185 = test system: CP185
Outline: as §1

CP191 = test system: CP191
Outline: as §1

CP192 = test system: CP192
Outline: as §1

CP194 = test system: CP194
Outline: as §1

CP201 = test system: CP201
Outline: as §1

COP(=S)(OC)Oc1ccc(SC)c(C)c1
inactive: Potency (AA1029) | Potency (AS120) | Potency (ATS189) | Potency (ATS95) | Potency (C2A) | Potency (CP185) | Potency (CP191) | Potency (CP192) | Potency (CP194) | Potency (CP201)

O=C(Nc1ccc(Br)cc1)c1cc(Br)cc(Br)c1O
inactive: Potency (AA1029) | Potency (AS120) | Potency (ATS189) | Potency (ATS95) | Potency (C2A) | Potency (CP185) | Potency (CP191) | Potency (CP192) | Potency (CP194) | Potency (CP201)

CN1C(=O)NC(=O)C(C)(C2=CCCCC2)C1=O (stereo not given)
inactive: Potency (AA1029) | Potency (AS120) | Potency (ATS189) | Potency (ATS95) | Potency (C2A) | Potency (CP185) | Potency (CP191) | Potency (CP192) | Potency (CP194) | Potency (CP201)

CC(C)c1cccc(C(C)C)c1O
inactive: Potency (AA1029) | Potency (AS120) | Potency (ATS189) | Potency (ATS95) | Potency (C2A) | Potency (CP185) | Potency (CP191) | Potency (CP192) | Potency (CP194) | Potency (CP201)

CN1CCC(O)(c2ccc(F)cc2)C(C(=O)c2ccc(F)cc2)C1 (stereo not given)
inactive: Potency (AA1029) | Potency (AS120) | Potency (ATS189) | Potency (ATS95) | Potency (C2A) | Potency (CP185) | Potency (CP191) | Potency (CP192) | Potency (CP194) | Potency (CP201)

Nc1ccccc1C(=O)O
inactive: Potency (AA1029) | Potency (AS120) | Potency (ATS189) | Potency (ATS95) | Potency (C2A) | Potency (CP185) | Potency (CP191) | Potency (CP192) | Potency (CP194) | Potency (CP201)

C[C@]12CC[C@@H]3c4ccc(OC(=O)N(CCCl)CCCl)cc4CC[C@H]3[C@@H]1CC[C@@H]2O
inactive: Potency (AA1029) | Potency (AS120) | Potency (ATS189) | Potency (ATS95) | Potency (C2A) | Potency (CP185) | Potency (CP191) | Potency (CP192) | Potency (CP194) | Potency (CP201)

CN1C(=O)C(O)N=C(c2ccccc2)c2cc(Cl)ccc21 (stereo not given)
inactive: Potency (AA1029) | Potency (AS120) | Potency (ATS189) | Potency (ATS95) | Potency (C2A) | Potency (CP185) | Potency (CP191) | Potency (CP192) | Potency (CP194) | Potency (CP201)

NC(=O)CS(=O)C(c1ccccc1)c1ccccc1 (stereo not given)
inactive: Potency (AA1029) | Potency (AS120) | Potency (ATS189) | Potency (ATS95) | Potency (C2A) | Potency (CP185) | Potency (CP191) | Potency (CP192) | Potency (CP194) | Potency (CP201)

C[C@]12CCC(=O)C=C1CC[C@@H]1[C@@H]2CC[C@]2(C)C(=O)CC[C@@H]12
inactive: Potency (AA1029) | Potency (AS120) | Potency (ATS189) | Potency (ATS95) | Potency (C2A) | Potency (CP185) | Potency (CP191) | Potency (CP192) | Potency (CP194) | Potency (CP201)

CCCCC/C=C\C/C=C\C/C=C\C/C=C\CCCC(=O)NCC(=O)O
inactive: activity, negative = inhibition (AA1029) -5.7% [at 2.67 µM] | activity, negative = inhibition (AS120) -10.8% [at 2.67 µM] | activity, negative = inhibition (ATS189) -4.38% [at 2.67 µM] | activity, negative = inhibition (ATS95) -8.06% [at 2.67 µM] | activity, negative = inhibition (C2A) -0.778% [at 2.67 µM] | activity, negative = inhibition (CP185) 13.1% [at 2.67 µM] | activity, negative = inhibition (CP191) 8.29% [at 2.67 µM] | activity, negative = inhibition (CP192) -0.958% [at 2.67 µM] | activity, negative = inhibition (CP194) 0.793% [at 2.67 µM] | activity, negative = inhibition (CP201) 1.43% [at 2.67 µM]

NNc1ccccc1
inactive: Potency (AA1029) | Potency (AS120) | Potency (ATS189) | Potency (ATS95) | Potency (C2A) | Potency (CP185) | Potency (CP191) | Potency (CP192) | Potency (CP194) | Potency (CP201)

Clc1ccc2c(c1)C(c1ccccc1)=NCc1nncn1-2
inactive: Potency (AA1029) | Potency (AS120) | Potency (ATS189) | Potency (ATS95) | Potency (C2A) | Potency (CP185) | Potency (CP191) | Potency (CP192) | Potency (CP194) | Potency (CP201)

COP(=S)(OC)SCN1C(=O)c2ccccc2C1=O
inactive: Potency (AA1029) | Potency (AS120) | Potency (ATS189) | Potency (ATS95) | Potency (C2A) | Potency (CP185) | Potency (CP191) | Potency (CP192) | Potency (CP194) | Potency (CP201)

CN1C(=O)COc2c(C(=O)NC3CN4CCC3CC4)cc(Cl)cc21 (stereo not given)
inactive: Potency (AA1029) | Potency (AS120) | Potency (ATS189) | Potency (ATS95) | Potency (C2A) | Potency (CP185) | Potency (CP191) | Potency (CP192) | Potency (CP194) | Potency (CP201)

C[C@](O)(CS(=O)(=O)c1ccc(F)cc1)C(=O)Nc1ccc(C#N)c(C(F)(F)F)c1
inactive: Potency (AA1029) | Potency (AS120) | Potency (ATS189) | Potency (ATS95) | Potency (C2A) | Potency (CP185) | Potency (CP191) | Potency (CP192) | Potency (CP194) | Potency (CP201)

Nc1nc(N)nc(NC2CC2)n1
inactive: Potency (AA1029) | Potency (AS120) | Potency (ATS189) | Potency (ATS95) | Potency (C2A) | Potency (CP185) | Potency (CP191) | Potency (CP192) | Potency (CP194) | Potency (CP201)

CCOC(=O)CC(SP(=S)(OC)OC)C(=O)OCC (stereo not given)
inactive: Potency (AA1029) | Potency (AS120) | Potency (ATS189) | Potency (ATS95) | Potency (C2A) | Potency (CP185) | Potency (CP191) | Potency (CP192) | Potency (CP194) | Potency (CP201)

COc1c2c(cc3c1OCO3)CCN(C)C2
inactive: Potency (AA1029) | Potency (AS120) | Potency (ATS189) | Potency (ATS95) | Potency (C2A) | Potency (CP185) | Potency (CP191) | Potency (CP192) | Potency (CP194) | Potency (CP201)

O=C1Nc2ccc(Cl)cc2C(c2ccccc2)=NC1O (stereo not given)
inactive: Potency (AA1029) | Potency (AS120) | Potency (ATS189) | Potency (ATS95) | Potency (C2A) | Potency (CP185) | Potency (CP191) | Potency (CP192) | Potency (CP194) | Potency (CP201)

CCC1(CC)C(=O)C=CNC1=O
inactive: Potency (AA1029) | Potency (AS120) | Potency (ATS189) | Potency (ATS95) | Potency (C2A) | Potency (CP185) | Potency (CP191) | Potency (CP192) | Potency (CP194) | Potency (CP201)

Oc1ccc(Cl)cc1
inactive: Potency (AA1029) | Potency (AS120) | Potency (ATS189) | Potency (ATS95) | Potency (C2A) | Potency (CP185) | Potency (CP191) | Potency (CP192) | Potency (CP194) | Potency (CP201)

CCCCCCCCCC(=O)O[C@H]1CC[C@H]2[C@@H]3CCC4=CC(=O)CC[C@@H]4[C@H]3CC[C@]12C
inactive: Potency (AA1029) | Potency (AS120) | Potency (ATS189) | Potency (ATS95) | Potency (C2A) | Potency (CP185) | Potency (CP191) | Potency (CP192) | Potency (CP194) | Potency (CP201)

CC(C)NC(C)C
inactive: Potency (AA1029) | Potency (AS120) | Potency (ATS189) | Potency (ATS95) | Potency (C2A) | Potency (CP185) | Potency (CP191) | Potency (CP192) | Potency (CP194) | Potency (CP201)

CN1C(=O)CC(=O)N(c2ccccc2)c2cc(Cl)ccc21
inactive: Potency (AA1029) | Potency (AS120) | Potency (ATS189) | Potency (ATS95) | Potency (C2A) | Potency (CP185) | Potency (CP191) | Potency (CP192) | Potency (CP194) | Potency (CP201)

O=C1OC(c2ccc(O)c(S(=O)(=O)O)c2)(c2ccc(O)c(S(=O)(=O)O)c2)c2c(Br)c(Br)c(Br)c(Br)c21
inactive: Potency (AA1029) | Potency (AS120) | Potency (ATS189) | Potency (ATS95) | Potency (C2A) | Potency (CP185) | Potency (CP191) | Potency (CP192) | Potency (CP194) | Potency (CP201)

O=c1[nH]oc2c1CCNC2
inactive: Potency (AA1029) | Potency (AS120) | Potency (ATS189) | Potency (ATS95) | Potency (C2A) | Potency (CP185) | Potency (CP191) | Potency (CP192) | Potency (CP194) | Potency (CP201)

O=C(O)CCCc1ccc(N(CCCl)CCCl)cc1
inactive: Potency (AA1029) | Potency (AS120) | Potency (ATS189) | Potency (ATS95) | Potency (C2A) | Potency (CP185) | Potency (CP191) | Potency (CP192) | Potency (CP194) | Potency (CP201)
